# Rows were chosen to be rich in hits. Some 21% of all compounds tested hit in one or more screens of this group.
# Cycloheximide cs: affects cycloheximide protein synthesis inhibition readout, counter-screen; cell reporter, cycloheximide protein synthesis inhibition counterscreen; max response, %; 12% of 300,000 active; in the data active = max response mostly above about 13%, no sharp cut-off; inactive = mostly below about 14%; also: read at 38.3 µM for the half of the compounds with a filed dose
# Pf growth 48h: P. falciparum growth inhibition at 48 hours (one generation); P. falciparum luciferase growth in erythrocytes, 48 h; 5.9% of 310,000 active; AID 504832; Potency, µM (doses to about 28.7 µM), hits mostly inhibitors
#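 Cell-based growth assay: transgenic P. falciparum expressing firefly luciferase, cultured in red cells within RPMI 1640 containing 0.5% w/v Albumax, 24 mM bicarbonate and gentamycin. A drop in luciferase activity indicates inhibition.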
# NS1 function inh: influenza NS1 inhibition; 0.4% of 270,000 active; Potency, µM (top dose mostly 46.1 µM); calls by dose curve; also: actives are rising curves; nearly all actives have a fitted effect of over 50% in size
#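 Compounds were scored for reversing the slow growth caused by influenza A NS1 in S. cerevisiae, measured by optical density at 600 nm. Assay medium contained 2% galactose at pH 6.0; NS1-free yeast of the same strain were the positive control.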
# Pf growth 96h: P. falciparum growth inhibition at 96 hours. P. falciparum luciferase reporter growth, 96 h. Potency, µM (top dose mostly 28.7 µM), actives largely listed as inhibitors. 6.9% of 320,000 active. AID 504834
#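 Parasite growth measured via integrated firefly luciferase reporter in P. falciparum. Infected erythrocytes at 2% hematocrit, 0.05% parasitemia final were treated 96 hours at 37 C under 5% CO2, and luminescence was read.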
# Shiga inhibitor: Shiga toxin inhibition. AID 2315. 9.2% of 290,000 active. Vero cells, Shiga toxin protein synthesis inhibition reporter. inhibition, % at 38.7 µM; in the data active = inhibition mostly above about 28%, no sharp cut-off; inactive = mostly below about 43%
# Giardia FBPA inh: blocks Giardia fructose-bisphosphate aldolase activity. purified Giardia FBPA. 0.71% of 290,000 active. A8B2U2. Potency, µM (series often up to 59.6 µM), most hits filed as inhibitors. AID 2451; also: nearly all actives have a fitted effect of over 55% in size
# Target sequence (A8B2U2 whole entry, looked up): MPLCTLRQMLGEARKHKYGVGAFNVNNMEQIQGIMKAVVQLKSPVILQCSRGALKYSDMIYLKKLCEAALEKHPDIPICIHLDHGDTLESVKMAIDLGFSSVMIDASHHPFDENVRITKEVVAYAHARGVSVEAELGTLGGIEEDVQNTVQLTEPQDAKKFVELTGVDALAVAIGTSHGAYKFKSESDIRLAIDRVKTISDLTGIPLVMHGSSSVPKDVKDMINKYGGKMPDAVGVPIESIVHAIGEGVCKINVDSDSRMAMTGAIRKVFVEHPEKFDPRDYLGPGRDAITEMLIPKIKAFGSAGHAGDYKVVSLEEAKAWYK
#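 40 nM FBPA preincubated 10 min at RT with compound (up to 57.5 uM final), then substrate plus GAPDH/TPI/NAD/arsenate coupling and diaphorase/resazurin added. Fluorescence read after 20 min at RT, 525/598 nm.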
# A number is an active result; 0 = inactive; ? = inconclusive; - = not tested or not shown; + = active, no number; ! = not active in a repeat; [ ] = dose if it differs, or a comment. Unless noted, calls follow the shape of the dose curve; as a rule, active = well fitted curve in the direction sought with a large enough effect; inconclusive = small, poorly fitted or top-dose-only effect, or another doubt; inactive = no such curve, though single readings can be large; an effect the other way counts as inactive or inconclusive.
SMILES,Cycloheximide cs,Pf growth 48h,NS1 function inh,Pf growth 96h,Shiga inhibitor,Giardia FBPA inh
Cc1onc(-c2ccccc2Cl)c1C(=O)Nc1cccc2nsnc12,0,0,0,0,0,0
Cc1cc(C(=O)CSc2nnnn2-c2ccc(O)cc2)c(C)n1Cc1ccc2c(c1)OCO2,0,?,0,0,0,0
Cc1cc(NC(=O)C(C)Sc2nc(-c3ccccc3)cc(=O)[nH]2)no1 (centres undefined),0,0,0,?,0,?
Cc1c(C(=O)Nc2ccccc2)sc2nc[nH]c(=O)c12,15,0,0,?,0,0
O=C(CSc1nc2ccccc2o1)NCCOc1ccccc1,0,0,0,?,0,0
COc1ccc(C(=O)NC(=S)NNC(=O)Cc2cccs2)cc1,17.9,0,0,0,54.8,?
CN(Cc1cccc(Cl)c1Cl)C(=O)c1cccc(S(=O)(=O)N2CCN(Cc3ccccc3)CC2)c1,0,?,0,?,0,0
CC(C)(CNc1ccc([N+](=O)[O-])cc1Cl)N1CCOCC1,0,0,0,?,0,0
COc1ccc(N2CCN(S(=O)(=O)c3ccc(OC)c(C(=O)N4CCCC4)c3)CC2)cc1,0,0,0,0,0,0
COc1ccccc1CNC(=O)COC(=O)COc1ccccc1F,-,0,-,0,-,-
Cc1cccc(NC(=O)Nc2ccc3c(c2)CCC3)c1,55.6,0,0,0,97.2,0
COc1ccc(NC(=O)OC(C)C)cc1,29.2,0,0,0,68.3,0
Cc1ccc(/C=N/NC(=O)Cc2cccn2C)cc1,26,0,0,0,46,0
COC(=O)NNC(=O)C12CC3CC(CC(C3)C1)C2,0,0,0,4.15µM,0,0
O=S1(=O)CCOCCN1Cc1ccc(Cl)cc1Cl,0,0,0,?,0,0
CCC(=O)Nc1nnc(SCc2ccc(F)cc2)s1,0,0,0,0,0,0
CCOC(=O)Nc1nnc(/C=C/c2ccc(OC)cc2)s1,24,0,0,0,0,0
CCCCc1ccc(NC(=O)Nc2cnccn2)cc1,23.0,?,0,0,50.0,0
N#C/C(=C\c1ccc(O)cc1)C(=O)NCc1ccccc1,0,0,0,0,0,0
COc1ccc(OC)c(C2=CC(=O)C[C@H](c3ccc4c(c3)OCO4)C2)c1,-,0,-,?,-,-
CCOC(=O)Nc1nc(-c2ccccc2)c(C)s1,-,-,0,-,-,-
O=C(O)c1ccc(Cl)c(S(=O)(=O)N(Cc2ccccc2)c2ccc(Cl)cc2)c1,0,0,0,0,0,0
COc1ccccc1C(=O)NNC(=O)c1cccc([N+](=O)[O-])c1,32.3,0,0,0,60.6,0
Cc1cc(NC(=O)CSc2nnnn2-c2ccc(C)c(Cl)c2)no1,0,0,0,0,0,0
CCc1nnc(NC(=O)CCC(=O)N2CCN(c3cc(Cl)ccc3C)CC2)s1,0,0,0,?,0,-
SMILES,Cycloheximide cs,Pf growth 48h,NS1 function inh,Pf growth 96h,Shiga inhibitor,Giardia FBPA inh
O=[N+]([O-])c1ccc(S(=O)(=O)NCCN2CCOCC2)cc1,0,0,0,0,51.0,0
O=C(C[n+]1cc(-c2ccc(F)cc2)n2c1CCC2)c1cccs1,18.3,8.28µM,0,?,88.7,0
O=C(Cn1c(O)c(/C=C2\C=Nc3ccccc32)sc1=O)Nc1ccc2c(c1)OCO2,29.2,0,0,0,0,0
COc1ccc(NC(=O)C2CCCC2)cn1,0,0,-,0,0,0
CC(=O)C=NCC(=O)O,-,-,0,-,-,-
CSc1nc2ncc(-c3ccsc3)c(N)n2n1,48.8,0,-,0,62.2,0
CCCCn1cnc2c(oc3ccccc32)c1=O,51,0,0,?,72,0
O=c1c2ccccc2nc(-c2ccco2)n1/N=C/c1ccco1,16.2,0,0,-,0,0
CN(C)c1ccc(NC(=O)c2ccc([N+](=O)[O-])cc2Cl)cc1,46,0,0,0,75,0
COc1cc(/C=C2\SC(=S)N(CCC(=O)NCCc3ccccc3)C2=O)cc(OC)c1OC,0,0,0,0,0,0
CC1=C(C(=O)OCC2CCCO2)C(c2cccc(C(F)(F)F)c2)C2=C(CC(c3ccco3)CC2=O)N1 (centres undefined),0,13.1µM,0,-,0,0
O=C(/C=N/O)NCCCCNC(=O)/C=N/O,-,-,-,-,-,0[12.9 µM]
Cc1nc(NC(=O)CCl)sc1C(=O)N(C)C,0,?,0,0,0,0
COc1ccc2c(c1)NC(c1ccc(N(C)C)cc1)c1cccn1-2 (centres undefined),25,0,0,?,79,?
CCNc1ncc2nc(-c3ccc(Cl)cc3)c(=O)n(-c3ccccc3)c2n1,-,-,-,-,-,0
COc1cc(/C=N/Nc2ccc(Cl)cc2)ccc1OC(=O)c1cccs1,16,0,0,0,0,0
CCN(CC)c1ccc(NC(=O)C2CC3CCC2C3)cc1 (centres undefined),50.9,0,0,0,107.4,0
CCOC(=O)C1CCCN(Cc2c(C(=O)N3CCOCC3)nc3ccccn23)C1 (centres undefined),0,0,0,9.28µM,0,0
Nc1nc(N)c(N=O)c(OCC2CCCCC2)n1,21,?,0,?,41!,0
Cc1ccc(NC(=O)Cn2cccc2)c(C)c1,0,-,0,13.1µM,0,0
CCn1c(SCC(=O)N2CCCC2)nc2ccccc21,0,0,-,0,0,0
CCN(CC)S(=O)(=O)c1cccc(C(=O)Nc2nc3cc4c(cc3s2)OCCO4)c1,0,-,0,0,0,0
Cc1ccc(NC2=C(Cl)C(=O)c3ccccc3C2=O)cc1,24.8,0,0,0,70.2,?
CC1CCN(S(=O)(=O)c2ccc(NC(=O)c3ccco3)cc2)CC1,0,3.7µM,0,0,0,0
CCc1ccc(-n2nc3cc(C)c(N)cc3n2)cc1,57,0,?,13µM,142,?
O=C(Nc1ccc(F)cc1)c1ccc2c(=O)n3c(nc2c1)CCCCC3,23.8,0,0,4.65µM,52.0,0

# Screens (PubChem BioAssay)
